Assay [1] concerns Zika virus NS2B-NS3 protease (linked construct). Briefly: Primary screen NINDS Rhodamine qHTS for Zika virus inhibitors (AID 1347160). Note: nearly all actives have a fitted effect of over 55% in size. Note: potency is the fitted concentration of half-maximal effect. A digest of the protocol: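 Each compound, titrated, sat 15 min with 25 nM linked protease before 1.5 microM Rhodamine110 substrate went in. Fluorescence gain over the next 15 min, in pH 8.0 Tris with Tween 20, gave Hill-fitted curves.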
A short description of assay [2]: UWB1.289 Cancer Cell Toxicity qHTS against the NCATS CANVASS Library (AID 1347347). Note: nearly all actives have a fitted effect of over 60% in size. Note: potency is the fitted concentration of half-maximal effect. In outline:
(§1)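 ATP content after 72 h treatment, detected by CellTiter-Glo luminescence (15min room-temperature development), reflects cell viability. Wells contained 1000 cells and received compounds at 11 concentrations.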
(In general: In qHTS, concentration-response curves come from the screen itself.)

The nature of assay [3]: Panc-1005 Cancer Cell Toxicity qHTS against the NCATS CANVASS Library (AID 1347349). Note: nearly all actives have a fitted effect of over 60% in size. Note: potency is the fitted concentration of half-maximal effect. A digest of the protocol: as §1
Assay [4] in a line: A2780 Cisplatin Sensitive Ovarian Cancer Cell Toxicity qHTS against the NCATS CANVASS Library (AID 1347353). Note: nearly all actives have a fitted effect of over 60% in size. Note: potency is the fitted concentration of half-maximal effect. In outline:
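Quantitative HTS format: eleven compound concentrations applied to pre-seeded cells, 72 h incubation at 37 °C, then ATP detection by luminescence.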

Assay [5] in a line: UWB1.289-WTBRCA1 Cancer Cell Toxicity qHTS against the NCATS CANVASS Library (AID 1347354). Note: potency is the fitted concentration of half-maximal effect. A digest of the protocol:
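Using an ATP-based luminescent reagent after three days of treatment, toxicity is scored across an eleven-concentration range in wells holding 1000 cells each.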

Assay [6] concerns NAD(P)H diaphorase (Clostridium kluyveri). Briefly: Diaphorse counterscreen qHTS: Assay Interference Panel against the NCATS CANVASS Library (AID 1347362). A digest of the protocol: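 Clostridium kluyveri diaphorase in PBS + 0.01% Tween-20 preincubated 15 min with compounds. Resazurin and NADH then added for 5 min at room temperature in the dark; resorufin fluorescence read (ex 525, em 598).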
In general terms: Counterscreens check selectivity or assay interference.

Assay [7] in a line: KB-8-5-11 Cancer Cell Toxicity qHTS against the NCATS CANVASS Library (AID 1347364). Note: nearly all actives have a fitted effect of over 75% in size. Note: potency is the fitted concentration of half-maximal effect. A digest of the protocol:
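Luminescent ATP signal (CellTiter-Glo, 10 min at room temperature) measured cell survival of KB-8-5-11 after 72 hr compound treatment. For confirmation, the cells were also grown with 1uM tariquidar.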

Assay [8] can be described thus: SDT Cancer Cell Toxicity qHTS against the NCATS CANVASS Library (AID 1347365). Note: nearly all actives have a fitted effect of over 60% in size. Note: potency is the fitted concentration of half-maximal effect. In outline: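 Canine SDT glioma cell toxicity was scored by ATP-dependent luminescence after a 72 hr incubation with an 11-point compound series.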
Assay [9] in a line: G06 Cancer Cell Toxicity qHTS against the NCATS CANVASS Library (AID 1347368). Note: nearly all actives have a fitted effect of over 60% in size. Note: potency is the fitted concentration of half-maximal effect. In outline: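 Quantitative HTS in G06 cells (dog glioma): 72 hr treatment, 11 concentrations, then ATP-based luminescent viability readout; bortezomib 0.1 nM–4.6 uM final as reference.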
A short description of assay [10]: qHTS for ATAD5 Antagonist screened against the NCATS CANVASS Library (AID 1347370). Note: nearly all actives have a fitted effect of over 65% in size. Note: potency is the fitted concentration of half-maximal effect. A digest of the protocol: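 HEK293T-ATAD5 luc reporter, 2000 cells/well; 5hr attach; cpd + 10 uM 5-FUrd; 16hr 37C, 5% CO2. Readouts: CellTiter-Fluor fluorescence (1hr), then Amplite luciferase luminescence (30min RT).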
Assay [11] in a line: qHTS for Hypoxia signaling pathway (HIF-1) antagonists against the NCATS CANVASS Library (AID 1347374). Note: nearly all actives have a fitted effect of over 60% in size. Note: potency is the fitted concentration of half-maximal effect. A digest of the protocol:
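Beta-lactamase reporter under HRE control in ME-180 cells; CoCl2 stimulus (60 uM solution as added), compounds 11-pt qHTS, 17 h 37C. CCF4 dye 2 h RT, 460/530 nm emission. CellTiter-Glo viability in same wells.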

Assay [12] is described as follows: qHTS for Hypoxia signaling pathway (HIF-1) agonists against the NCATS CANVASS Library (AID 1347375). A digest of the protocol: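 An HRE-beta-lactamase ME-180 line is exposed for 17 h to an 11-point compound series, then read by CCF4-AM FRET. Cytotoxicity is measured in parallel in the same wells with CellTiter-Glo, and autofluorescence is checked separately.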

The nature of assay [13]: Cytotoxicity qHTS for assessment of Hepg2 cells membrane integrity screened against the NCATS CANVASS Library (AID 1347387). In outline:
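Membrane damage in HepG2 monolayers was estimated from released LDH, measured with CytoTox-ONE (ex 560/em 590 nm), after 5 hr treatment across 0.59 nM - 46 uM final.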

Assay [14] can be described thus: qHTS for activators of Nrf2/ARE signaling pathway screened against the NCATS CANVASS Library (AID 1347391). Note: nearly all actives have a fitted effect of over 60% in size. In outline: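 Activation of Nrf2/ARE was scored in ARE-bla HepG2 cells after 16 h compound exposure using CCF4 beta-lactamase fluorescence ratio readings.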
A short description of assay [15]: qHTS for activators of dead-cell proteases activity screened against the NCATS CANVASS Library (AID 1347392).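 Note: luminescence from protease leaking out of membrane-damaged cells cleaving impermeant substrate; rising signal means more cytotoxicity.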 A digest of the protocol:
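HepG2, 2000 cells/well, 18 h attach; cpd 11-pt, 5 h 37C 5% CO2; CytoTox-Glo (AAF-aminoluciferin) 15 min RT; luminescence read.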

The nature of assay [16]: qHTS for inhibitors of Wild type Zika virus screened against the NCATS CANVASS Library (AID 1347396). Note: potency is the fitted concentration of half-maximal effect. In outline:
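Vero 766 (African green monkey) cells, 1000 per well, attached overnight, then compounds were added in an 11-point series before wild-type Zika virus infection. After 72 h at 37C, cell viability was read as CellTiter Glo luminescence.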

Assay [17] is described as follows: Redox Reaction Profiling qHTS: Assay Interference Panel against the NCATS CANVASS Library (AID 1347401). In outline:
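Fluorescence read-out (525 nm excitation, 598 nm emission) at time zero and after 15 min in the dark tracked resorufin formation. Mix: 5 uM resazurin, 200 uM DTT, HEPES pH 7.3 buffer with NaCl.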

The nature of assay [18]: HEK293 18hr Apoptosis Induction qHTS against the NCATS CANVASS Library (AID 1347357). In outline:
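HEK293 cells (500/well, DMEM + 10% FBS) treated with an 11-point series for 18 h at 37 degrees C. Caspase-3/7 activity read by Caspase-Glo luminescence after 15 min at room temperature.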

Assay [19] in a line: OV-SAHO Cancer Cell Toxicity qHTS against the NCATS CANVASS Library (AID 1347348). Note: nearly all actives have a fitted effect of over 55% in size. Note: potency is the fitted concentration of half-maximal effect. A digest of the protocol: as §1

Records with an inconclusive call do not appear. Values without a mark were called inactive. The source made the active and inactive calls. Calls come from the whole dose curve; as a rule, active = well fitted curve in the direction sought with a large enough effect; inconclusive = small, poorly fitted or top-dose-only effect, or another doubt; inactive = no such curve, though single readings can be large; an effect the other way counts as inactive or inconclusive.

Turning to `C[C@@]12C[C@@H](C[C@H]3C(=O)O[C@@H](c4ccoc4)[C@H](OC(=O)c4ccccc4)[C@@H]31)OC2=O`, the Potency entry in assay [1], in [2], in assay [3], in [4], in assay [5] and in assay [6] was “inactive” each time. Further, the Potency result in assay [7], in [8], in assay [9], in assay [10], in assay [11] and in assay [12] was “inactive” throughout. Further, the Potency result in assay [14], in assay [15], in [16] and in [17] was “inactive” throughout. The outcome in assay [13] was inactive.
Take `C=C(C)[C@@H]1CC[C@]2(C)CC[C@]3(C)[C@H](CC[C@@H]4[C@@]5(C)CC[C@H](O)C(C)(C)[C@@H]5CC[C@]43C)[C@@H]12`: the Potency entry in [1], in assay [3], in assay [4], in [5], in [18] and in assay [6] was “inactive” each time. For the same compound, the Potency entry in [7], in [8], in assay [9], in assay [10], in assay [11] and in assay [12] was “inactive” in each case. The Potency entry in assay [14], in assay [15], in [16] and in assay [17] was “inactive” in each case. Moreover, the compound was called inactive in [13].
Take `CC1C(=O)C23CCC1C[C@@]21O[C@H]2C(C)(C)C=CC(=O)[C@@]23COC1=O` (stereo not given in full): the Potency result in [1], in assay [2], in [3], in assay [4], in assay [5] and in assay [18] was “inactive” in each case. Besides, the Potency result in [6], in [7], in assay [8], in [9], in assay [10] and in assay [11] was “inactive” throughout. The Potency entry in assay [12], in assay [14], in assay [15], in assay [16] and in assay [17] was “inactive” throughout. Moreover, in assay [13], the outcome was inactive.
For `C[C@@H]1C(=O)[C@]23CC[C@H]1C[C@]21O[C@H]2C(C)(C)C=CC(=O)[C@]23COC1=O`, the Potency entry in [1], in assay [2], in [19], in assay [3], in assay [4] and in [5] was “inactive” each time. Further, the Potency entry in [6], in assay [7], in assay [8], in assay [9], in [10] and in assay [11] was “inactive” in each case. Besides, the Potency entry in [12], in assay [14], in assay [15], in assay [16] and in [17] was “inactive” throughout. Besides, the call in [13] was inactive.
`CO[C@@H]1C[C@@H](C[C@H]2CC[C@H](C)[C@H]([C@@H](C)C(=O)O)O2)O[C@]2(O[C@](C)([C@H]3CC[C@@](C)([C@@H]4O[C@@H]([C@H]5O[C@](C)(O)[C@H](C)C[C@@H]5C)C[C@@H]4C)O3)C[C@H]2C)[C@@H]1C`: the Potency in assay [1] is 11000 nM (active); in assay [2], 3340 nM (active); in assay [19] it was 94.1 nM (active); in assay [3], 3750 nM (active); in assay [4], 37.2 nM (active); in assay [5], 9410 nM (active). For the same compound, the Potency was 5900 nM (active) in assay [7]; 93.5 nM (active) in [8]; 132 nM (active) in assay [9]; 14800 nM (active) in assay [10]; 2110 nM (active) in assay [11]; 1040 nM (active) in [16]. Further, the result in assay [13] was inactive. Besides, the Potency entry in [14] and in assay [17] was “inactive” throughout.
